Calls of active or inactive are those of the source. Unless noted, no rule for the calls is given here.
What was measured:
[1] = compounds binding Alexa647 anti-His antibody – biochemical, small-molecule microarray, 635 nm fluorescence, artefact control for SMM control protein annotation, primary screen (AID 1128); settings: higher = more signal;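 also: score merges feature fluorescence with signal-to-noise for each printed compound spot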
[2] = system: Human papillomavirus type 1a E7 protein (residues 1-88); assay: HPV1a E7 small-molecule binders, primary screen, biochemical, small-molecule microarray, residues 1-88, 635 nm (AID 1129); settings: small-molecule microarray binding, fluorescence 635 nm; higher = more signal
[3] = target: Focal adhesion kinase 1 (Homo sapiens) (UniProt Q05397); assay: PTK2 protein binding on printed compound slides – biochemical, small-molecule microarray, 635/667 nm fluorescence, BSA, DTT, primary screen (AID 1130); settings: 635 nm fluorescence, higher = more signal;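 also: composite of spot emission at 667 nm and signal to noise over triplicate slides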
Focal adhesion kinase 1 (Homo sapiens), sequence (Q05397 whole entry, looked up): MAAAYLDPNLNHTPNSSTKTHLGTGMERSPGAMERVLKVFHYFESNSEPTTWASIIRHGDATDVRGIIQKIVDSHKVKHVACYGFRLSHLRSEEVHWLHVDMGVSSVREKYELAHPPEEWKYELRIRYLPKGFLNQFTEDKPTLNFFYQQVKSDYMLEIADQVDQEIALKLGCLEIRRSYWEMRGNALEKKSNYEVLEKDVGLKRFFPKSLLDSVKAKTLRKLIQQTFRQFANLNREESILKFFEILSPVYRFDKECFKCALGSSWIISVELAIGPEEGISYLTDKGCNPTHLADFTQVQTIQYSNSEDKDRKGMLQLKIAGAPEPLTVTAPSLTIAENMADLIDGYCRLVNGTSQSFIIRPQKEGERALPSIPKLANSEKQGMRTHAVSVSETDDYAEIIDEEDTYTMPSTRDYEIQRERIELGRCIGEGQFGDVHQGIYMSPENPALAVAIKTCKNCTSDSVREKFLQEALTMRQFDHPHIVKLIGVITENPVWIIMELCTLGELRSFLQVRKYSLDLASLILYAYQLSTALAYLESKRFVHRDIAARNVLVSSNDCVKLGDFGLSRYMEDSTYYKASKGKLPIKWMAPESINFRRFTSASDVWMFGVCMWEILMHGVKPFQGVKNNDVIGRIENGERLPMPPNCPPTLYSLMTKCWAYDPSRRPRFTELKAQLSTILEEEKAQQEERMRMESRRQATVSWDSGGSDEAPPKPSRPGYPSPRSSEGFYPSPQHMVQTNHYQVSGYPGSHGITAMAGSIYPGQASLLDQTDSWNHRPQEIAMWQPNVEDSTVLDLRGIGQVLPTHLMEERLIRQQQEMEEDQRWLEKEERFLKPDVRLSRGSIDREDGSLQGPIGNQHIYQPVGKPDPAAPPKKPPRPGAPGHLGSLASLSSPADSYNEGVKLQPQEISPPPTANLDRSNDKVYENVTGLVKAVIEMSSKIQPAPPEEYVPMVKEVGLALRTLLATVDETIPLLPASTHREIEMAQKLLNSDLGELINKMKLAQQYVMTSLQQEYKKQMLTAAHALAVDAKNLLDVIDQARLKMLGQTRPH

[4] = system: Fibrinogen (Alexa647-labelled); assay: Alexa647-fibrinogen binding to printed small molecules – biochemical, small-molecule microarray, 635/667 nm fluorescence, artefact control for SMM control-protein annotation, profiling panel (AID 1131); settings: fibrinogen-A647 binding fluorescence, higher = more signal;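 also: z-score merges 667 nm fluorescence with per-spot signal-to-noise over triplicate slides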
[5] = target: Follistatin (Homo sapiens) (UniProt P19883); assay: FST protein binding to printed compounds – biochemical, small-molecule microarray, 635/667 nm fluorescence, primary screen (AID 1132); settings: 635 nm fluorescence, higher = more signal
Follistatin (Homo sapiens), sequence (P19883 whole entry, looked up): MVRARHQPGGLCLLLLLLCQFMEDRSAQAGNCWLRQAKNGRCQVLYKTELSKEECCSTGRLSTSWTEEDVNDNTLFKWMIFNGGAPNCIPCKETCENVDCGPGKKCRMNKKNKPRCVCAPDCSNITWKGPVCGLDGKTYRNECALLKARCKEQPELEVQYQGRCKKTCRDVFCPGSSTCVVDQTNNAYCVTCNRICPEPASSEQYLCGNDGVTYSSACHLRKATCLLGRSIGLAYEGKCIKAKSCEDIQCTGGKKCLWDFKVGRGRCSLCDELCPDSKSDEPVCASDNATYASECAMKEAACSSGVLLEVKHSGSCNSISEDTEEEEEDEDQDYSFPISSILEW

[6] = target: Fibroblast growth factor 2 (Homo sapiens) (UniProt P09038); assay: basic fibroblast growth factor binding to printed compounds – biochemical, small-molecule microarray, 635/667 nm fluorescence, primary screen (AID 1133); settings: FGF2, fluorescence 635/667, higher = more signal
Fibroblast growth factor 2 (Homo sapiens), sequence (P09038 whole entry, looked up): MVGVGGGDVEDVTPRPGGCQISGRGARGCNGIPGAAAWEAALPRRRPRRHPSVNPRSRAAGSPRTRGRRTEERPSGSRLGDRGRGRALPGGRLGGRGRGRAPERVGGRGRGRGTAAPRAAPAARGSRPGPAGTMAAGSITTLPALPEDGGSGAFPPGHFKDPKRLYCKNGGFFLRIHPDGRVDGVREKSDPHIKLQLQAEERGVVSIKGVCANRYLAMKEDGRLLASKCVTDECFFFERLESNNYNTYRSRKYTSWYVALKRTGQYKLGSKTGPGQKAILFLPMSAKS

[7] = JC-1 mitochondrial potential readout, lung cancer cells – cell-based, A549, JC-1 fluorescence, basal, 24 h, 100 nL, profiling panel (AID 1138); settings: higher = more signal;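 also: A549 lung adenocarcinoma cells under basal conditions with no added stimulus; test concentration not given here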
Lefty1 = Lefty1 protein binding to printed compounds – biochemical, small-molecule microarray, 635/667 nm fluorescence, primary screen (AID 1139); settings: fluorescence 635/667, higher = more signal
[8] = system: wheat germ agglutinin (Triticum aestivum), Alexa647-labelled; assay: Alexa647-WGA lectin binding to printed small molecules – biochemical, small-molecule microarray, 635/667 nm fluorescence, artefact control for SMM control-protein annotation, profiling panel (AID 1140); settings: WGA-A647 binding, 635 nm fluorescence, higher = more signal;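 also: score merges 667 nm feature emission with signal to noise over triplicate slides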
[9] = target: Luciferin 4-monooxygenase (Photinus pyralis) (UniProt P08659); assay: inhibition of purified Photinus pyralis luciferase – biochemical, luminescence, purified enzyme, 2006 set, primary screen (AID 1141); settings: purified firefly luciferase, SteadyGlo luminescence, 30 min; higher = more signal, called active from +8 up or from −8 down;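 also: cell-free assay with purified firefly luciferase at 100 ng per well in PBS; test concentration not given here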
Luciferin 4-monooxygenase (Photinus pyralis), sequence (P08659 whole entry, looked up): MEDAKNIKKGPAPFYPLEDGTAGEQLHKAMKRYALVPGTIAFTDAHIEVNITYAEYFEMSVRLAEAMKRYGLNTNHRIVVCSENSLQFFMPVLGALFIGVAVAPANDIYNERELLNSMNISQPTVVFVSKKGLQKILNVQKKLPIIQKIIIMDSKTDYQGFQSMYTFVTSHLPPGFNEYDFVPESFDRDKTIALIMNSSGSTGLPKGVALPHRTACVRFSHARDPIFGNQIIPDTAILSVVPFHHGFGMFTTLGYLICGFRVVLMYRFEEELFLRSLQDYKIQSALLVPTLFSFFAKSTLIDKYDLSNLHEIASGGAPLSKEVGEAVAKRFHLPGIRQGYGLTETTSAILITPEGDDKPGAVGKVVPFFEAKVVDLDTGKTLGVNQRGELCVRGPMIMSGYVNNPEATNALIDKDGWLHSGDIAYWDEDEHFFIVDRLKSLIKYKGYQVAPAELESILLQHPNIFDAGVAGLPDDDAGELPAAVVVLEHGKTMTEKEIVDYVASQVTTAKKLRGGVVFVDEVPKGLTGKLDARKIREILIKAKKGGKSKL

[10] = system: Wnt5a (protein binding on small-molecule microarray); assay: small molecules binding Wnt5a protein – biophysical, small-molecule microarray, 635/667 nm fluorescence, primary screen (AID 1142); settings: 635 nm fluorescence, higher = more signal;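 also: fluorescence read at 667 nm with signal to noise per printed feature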
[11] = ATP-based viability of Huh7 replicon cells – cell-based, CellTiter-Glo luminescence, basal, 48 h, cytotoxicity control for HCV replication inhibitor project, primary screen (AID 1143); settings: higher = more signal, called active from +8 up or from −8 down;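 also: Huh7 hepatoma cells carrying a hepatitis C replication reporter with no stimulus; test concentration not given here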
[12] = Pseudomonas biofilm growth suppression – PAO1 strain, BacTiter-Glo luminescence, LB-PBS, primary screen (AID 1144); settings: P. aeruginosa PAO1 biofilm, 12 h, higher = more signal
[13] = basal CRE-LacZ reporter activity in PC12 – cell-based, unstimulated, primary screen (AID 1145); settings: no forskolin, luminescence, 4.5 h, higher = more signal, called active from +8 up or from −8 down
[14] = forskolin-driven CRE-LacZ activity in PC12 – cell-based, CRE-LacZ reporter, forskolin-stimulated, primary screen (AID 1146); settings: luminescence, 4.5 h, higher = more signal, called active from +8 up or from −8 down;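 also: PC12 cells with 6xCRE LacZ reporter stimulated by forskolin 10 µM; beta-galactosidase reporter signal reflecting CREB driven transcription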
[15] = target: Streptavidin (Streptomyces avidinii) (UniProt P22629); assay: compounds binding control protein streptavidin – biophysical, small-molecule microarray, 635/667 nm fluorescence, artefact control for SMM compound annotation, primary screen (AID 1147); settings: higher = more signal;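 also: signal reflects streptavidin binding to arrayed compounds as a control protein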
Streptavidin (Streptomyces avidinii), sequence (P22629 whole entry, looked up): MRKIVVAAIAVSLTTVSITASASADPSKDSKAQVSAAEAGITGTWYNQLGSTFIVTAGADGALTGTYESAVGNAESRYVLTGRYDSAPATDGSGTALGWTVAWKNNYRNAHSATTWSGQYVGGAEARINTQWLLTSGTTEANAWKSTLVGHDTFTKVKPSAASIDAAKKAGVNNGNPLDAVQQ

[16] = probe aInhba binding on compound microarray – biochemical, small-molecule microarray, 635/667 nm fluorescence, primary screen (AID 1148); settings: higher = more signal;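 also: score merges 667nm spot fluorescence with signal-to-noise for antibody binding to printed compounds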
Torsin-1A (Homo sapiens) [17] = target: Torsin-1A (Homo sapiens) (UniProt O14656); assay: TOR1A wild-type binding on microarray – cell lysate, small-molecule microarray, lysate, 635/667 nm, primary screen (AID 1149); settings: COS7 hTOR1A-WT lysate, 635 nm fluorescence, higher = more signal
Torsin-1A (Homo sapiens), sequence (O14656 whole entry, looked up): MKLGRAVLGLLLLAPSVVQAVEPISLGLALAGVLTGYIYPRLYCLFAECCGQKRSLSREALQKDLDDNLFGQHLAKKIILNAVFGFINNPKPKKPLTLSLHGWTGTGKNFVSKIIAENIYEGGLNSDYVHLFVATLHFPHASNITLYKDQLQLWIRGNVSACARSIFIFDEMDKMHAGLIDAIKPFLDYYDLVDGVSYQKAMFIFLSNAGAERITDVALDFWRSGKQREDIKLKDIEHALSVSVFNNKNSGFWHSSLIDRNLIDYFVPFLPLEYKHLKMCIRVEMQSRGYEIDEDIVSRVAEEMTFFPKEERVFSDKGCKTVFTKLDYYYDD

Torsin-1A (Homo sapiens) [18] = target: Torsin-1A (Homo sapiens) (UniProt O14656); assay: torsin A mutant lysate binding on microarrays – cell lysate, small-molecule microarray, COS7 lysate, 635/667 nm fluorescence, primary screen (AID 1150); settings: COS7 hTOR1A mutant lysate, 635 nm fluorescence, higher = more signal;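 also: score pools 667 nm emission and signal to noise measuring lysate protein binding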
[19] = system: Sonic hedgehog protein (Shh); assay: Sonic hedgehog microarray binding compounds – biochemical, small-molecule microarray, 635/667 nm fluorescence, primary screen (AID 1151); settings: 635 nm fluorescence, higher = more signal;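 also: Shh protein binding to compounds spotted on small-molecule microarray slides; score combines spot fluorescence intensity with signal-to-noise across triplicate slides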

Compound	composite z-score [1]	composite z-score [2]	composite z-score [3]	composite z-score [4]	composite z-score [5]	composite z-score [6]	z-score [7]	composite z-score (Lefty1)	composite z-score [8]	z-score [9]	composite z-score [10]	z-score [11]	z-score [12]	z-score [13]	z-score [14]	composite z-score [15]	composite z-score [16]	composite z-score (Torsin-1A (Homo sapiens) [17])	composite z-score (Torsin-1A (Homo sapiens) [18])	composite z-score [19]
C[N+](C)(C)CCCC[C@@H]1NC(=O)[C@@H]2C[C@H](C(=O)NCCCCCNC(=O)CS)[C@H](c3cccc(OCCO)c3)N2C1=O	0.664	0.14	0.0046	0.909	1.25	1.5	1.71	0.272	0.134	-1.68 (inactive)	0.623	-0.192 (inactive)	0.152 (inactive)	0.688 (inactive)	0.478 (inactive)	0.0879	0.0636	0.628	0.186	1.38
COc1ccc(C(=O)Nc2ccc3c(c2)[C@]2(O[C@@H](CCO)[C@H]([Si](C)(C)c4ccc(OC)cc4)[C@H]2C)C(=O)N3Cc2ccccc2)cc1	-0.155	0.809	0.411	0.491	1.39	0.827	0.168	1.26	0.161	-0.777 (inactive)	0.476	-8.09 (active)	-1.18 (inactive)	1.82 (inactive)	-0.606 (inactive)	0.328	-0.0209	0.816	0.671	1.83
O=[N+]([O-])c1ccc(C[n+]2ccc(-c3ccc(CO)cc3)cc2)o1	1.38	0.148	0.197	-0.0943	1.34	0.59	-0.93	0.362	1.17	-0.208 (inactive)	-0.0922	-1.13 (inactive)	-0.42 (inactive)	-0.464 (inactive)	0.239 (inactive)	0.85	0.0816	-0.078	0.0063	1.44
COCCCNC(=O)[C@@]1(Cc2ccccc2)COC(c2ccc(OCCCO)cc2)=N1	2.66	1.21	0.953	1	0.645	0.986	0.814	-1.07	0.509	0.272 (inactive)	0.788	-1.02 (inactive)	0.211 (inactive)	-0.0808 (inactive)	0.347 (inactive)	-0.207	0.263	0.673	0.878	-0.795
CCOC(=O)C[C@H]1[C@H](OC(=O)Cc2ccc3c(c2)OCO3)[C@@H](NC(=O)c2ccccc2)c2cc(OCCCO)ccc2N1C(=O)c1ccccc1	-0.226	0.669	-0.061	0.731	0.392	0.383	0.673	0.557	1.25	-0.207 (inactive)	-0.0373	-0.363 (inactive)	-0.669 (inactive)	0.512 (inactive)	0.484 (inactive)	0.243	-0.128	0.0229	0.403	0.85
